# In ChEMBL document CHEMBL3433997, “St. Jude Leishmania screening dataset” (2016):
# Molecular target: Solute carrier family 2, facilitated glucose transporter member 1 (Homo sapiens) (UniProt P11166)
# Test: ST_JUDE_LEISH: Cytotoxicity at 2uM final concentration against transgenic Leishmania Mexicana promastigotes LmGLUT1 that are glucose transport deficient and complemented with the human glucose transporter GLUT1. Activity is measured by DNA content using SYBR green in vitro
# Format: functional
# Chain of Solute carrier family 2, facilitated glucose transporter member 1 (Homo sapiens) (P11166 whole entry): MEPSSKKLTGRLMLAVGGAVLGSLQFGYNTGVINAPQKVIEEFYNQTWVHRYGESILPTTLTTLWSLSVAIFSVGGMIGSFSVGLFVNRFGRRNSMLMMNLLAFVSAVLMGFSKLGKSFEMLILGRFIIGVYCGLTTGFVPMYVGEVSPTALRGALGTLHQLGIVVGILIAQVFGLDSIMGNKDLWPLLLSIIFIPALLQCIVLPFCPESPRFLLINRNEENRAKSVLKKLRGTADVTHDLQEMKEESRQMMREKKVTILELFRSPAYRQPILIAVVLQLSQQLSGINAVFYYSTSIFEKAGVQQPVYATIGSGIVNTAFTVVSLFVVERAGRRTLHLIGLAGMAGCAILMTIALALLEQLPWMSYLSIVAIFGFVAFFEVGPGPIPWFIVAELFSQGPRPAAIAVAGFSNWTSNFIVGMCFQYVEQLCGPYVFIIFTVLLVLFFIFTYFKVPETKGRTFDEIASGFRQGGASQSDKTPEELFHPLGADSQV
row,SMILES,inhibition [%]
1,O=C(Nc1ccc(OC2CCN(Cc3ccsc3)C2)c(Cl)c1)c1ccc2ncccc2c1 (stereo not given),-0.7
2,C[C@@H](NC(=O)NC(CCN1CCC2(CC1)CN(S(C)(=O)=O)c1ccccc12)c1ccc(Cl)c(Cl)c1)c1ccccc1 (stereo not given in full),0.39
3,CCCCC(=O)Nc1cc(=O)[nH]c2nc(-c3ccc(Cl)cc3)nn12,-1.02
4,CC1CN(Cc2cccc(F)c2)CCN1c1ccc(NC(=O)c2cccs2)cc1 (stereo not given),-0.87
5,Cc1nc(C)c(-c2ccc(Oc3ccc(OC(F)(F)F)cc3)cc2)c(OC(=O)c2ccccc2)c1Cl,2.27
6,CC(CN1CCN(C)CC1)C(=O)Nc1cccc(-c2cccc(-c3nc4cc(F)ccc4[nH]3)c2)c1 (stereo not given),6.87
7,O=C(NCCCCN1CC=C(c2ccc3c(c2OCc2ccccc2)CCCC3)CC1)c1ccc(-c2ccc(C(F)(F)F)cc2)cc1,-1.51
8,CN1CCN(c2cc(NC(=O)Nc3ccc(-c4ccncc4)c(Cl)c3)ccc2Br)CC1,10.9
9,COc1ccccc1N1CCN(CCCCNC(=O)c2ccc(NC(=O)c3ccc4ccccc4c3)cc2)CC1,0.49
10,Cc1cc(NCCC(=O)NCCOc2ccccc2)nc(NCCc2ccc(F)cc2)n1,2.06
11,CC(Sc1nc2sccc2c(=O)n1C)C(=O)Nc1ccc2c(c1)OCO2 (stereo not given),4.94
12,O=C(Cc1ccccc1)NC(CCN1CCC(NC(=O)c2ccc(Cl)cc2)CC1)c1ccc(Cl)c(Cl)c1 (stereo not given),2.22
13,O=C(Cc1cccnc1)Nc1cccc(-c2cccc(-c3nc4cc(C(F)(F)F)ccc4[nH]3)c2)c1,2.67
14,O=S(=O)(ON=C1CCc2ccccc21)c1ccc(Cl)cc1,1.95
15,Cc1cccc(CNc2nc(C)cc(N[C@@H](Cc3ccccc3)C(=O)NC3CCCC3)n2)c1,16.1
16,CC(C)(C)OC(=O)NCc1ccc(Nc2nnc(-c3cccc(C(=O)NCCC(c4ccccc4)c4ccccc4)c3)o2)cc1,8.74
17,Clc1ccc(Nc2nc(-c3ccccn3)cs2)nc1,67.7
18,CC1(C)NC(N)=NC(=N)N1OCCSc1ccc(Cl)c(Cl)c1,5.92
19,COc1ccc(CN2CCC(NCc3cccc(-n4ccnc4)c3)CC2)cc1,3.99
20,CCCC(C)Nc1nc(C)cc(N[C@@H](Cc2ccccc2)C(=O)NCCOc2ccccc2)n1 (stereo not given in full),4.27

row,SMILES,inhibition [%]
1,O=C(Nc1cccc(-c2cc(-c3c(Cl)cccc3Cl)no2)c1)c1cncc(-c2cccs2)c1,16
2,CCCNC(=O)C1CCN(C(c2ccc(Cl)cc2)c2ccc(Cl)cc2)CC1,-0.62
3,Cc1cc(C)c(C(=O)Nc2n[nH]c3nnc(-c4cccc(F)c4F)cc23)c(C)c1,0.09
4,CCCCc1cc(Cc2cnc(N)nc2N)cc(OC)c1OC,3.17
5,O=C(Nc1ccc(N2CCCN(Cc3cccc(F)c3)CC2)cc1)c1ccccc1,0.26
6,CC(=O)c1nccc(C)c1N,2.66
7,O=C(C=Cc1ccc(-c2nc3ccccc3[nH]2)cc1)NC1CCN(Cc2ccccc2)CC1,-1.19
8,CC1CN(c2cc(=O)n(Cc3ccc(NC(=O)Nc4ccc(-c5ccccc5)cc4)cc3)cn2)CC(C)N1 (stereo not given),1.33
9,COc1ccc(Nc2nc(C)cc(NCc3ccc(-c4c(C)noc4C)cc3)n2)cc1,17.4
10,O=C(Nc1cc(Cl)ccc1O)c1ccc(Oc2ccc(C(=O)Nc3cc(Cl)ccc3O)cc2)cc1,-1.36
11,Fc1ccc(-c2cncc(-c3ccc(F)cc3)n2)cc1,9.28
12,COc1ccc2nccc([C@@H](O)CN3CCC(NCc4cc5cc(Cl)ccc5[nH]4)CC3)c2c1,12.5
13,Cc1cccc2nc(-c3ccc(-c4cccc(NC(=O)c5cncn5C)c4)s3)[nH]c12,0.66
14,CCN1CCN(c2ccc(Nc3ccnc4ccc(Br)cc34)cc2)CC1,1.43
15,O=c1ccc(CNc2nc(NCCc3ccccc3)nc3ccc(Cl)cc23)c[nH]1,3.36
16,N#CCCN1CCN(Cc2ccc(-c3ccc(-c4nc5cc(F)ccc5[nH]4)s3)cc2)CC1,5.49
17,COc1ccc(CNc2nccc3ccc(-c4ccc5nccn5c4)cc23)cc1,1.79
18,O=C(Nc1ccc(Cl)cc1)c1ccc(CN2CCCN(CC3CCCCC3)CC2)cc1,4.77
19,N#Cc1cc(C(=O)c2cc(Cl)ccc2O)cn(-c2cc(Cl)cc(Cl)c2)c1=O,2.16
20,N#Cc1ccc(N/C(=N\c2ccccc2Br)N(C2CCCCC2)C2CCCCC2)c(O)c1,6.11
